Experimental findings from PubChem BioAssay are described below.

For test [1], the target named is Sentrin-specific protease 8 (Homo sapiens) (UniProt Q96LD8). As to the kind of experiment: human SENP8 peptidase blockers, hit retest – biochemical, luminescence, single concentration, confirmation (AID 488912;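 active = mean inhibition across replicates above about 50%, limit read from the data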). The following applies: Recombinant SENP8, Z-RLRGG-aminoluciferin luminescence, 60 min; at 12.5 µM; stronger effect = higher value.
The target in test [2] is Sentrin-specific protease 6 (Homo sapiens) (UniProt Q9GZR1). Briefly: inhibition of human SENP6 catalytic domain – biochemical, luminescence, single concentration, confirmation (AID 488915). The following applies: recombinant SENP6, Z-RLRGG-aminoluciferin luminescence; at 12.5 µM; stronger effect = higher value.
The target of test [3] is Sentrin-specific protease 7 (Homo sapiens) (UniProt Q9BQF6). As to the kind of experiment: human SENP7 peptidase blockers, hit retest – biochemical, luminescence, single concentration, confirmation (AID 488917). The following applies: recombinant SENP7, Z-RLRGG-aminoluciferin luminescence, 40 min; at 12.5 µM; stronger effect = higher value.
In another test the target is Caspase-3 (Homo sapiens) (UniProt P42574). Briefly: human caspase-3 activity blockade, out-of-family – biochemical, single concentration, selectivity assay for SENP inhibitor project, confirmation (AID 488918;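 active = mean inhibition above about 50%, limit read from the data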;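 note: plate controls were enzyme with DMSO for no effect and wells without caspase-3 for full effect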). The following applies: purified caspase-3, Z-DEVD-aminoluciferin luminescence, 60 min; at 12.5 µM; stronger effect = higher value.
The nature of test [4]: Ultra-Glo luciferase signal interference – biochemical, single concentration, SENP8 reaction pre-completed, artefact control for SENP inhibitor project, confirmation (AID 488919;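 active = mean inhibition above about 50% when retested at one dose, limit read from the data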;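 note: plate controls were DMSO wells with completed reaction for no effect and substrate without enzyme for full effect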). The following applies: Pre-incubated SENP8/Z-RLRGG-aminoluciferin, luciferase luminescence interference; at 12.5 µM; stronger effect = higher value.
A short description of test [5]: apoptosome-driven caspase-3 activation blockers – biochemical, fluorescence, DEVD-Rh110, 20 µM, confirmation (AID 504614;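 active = mean inhibition of at least 40% at 20 µM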;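 note: plate controls were DMSO wells for no effect and DEVD-CHO caspase inhibitor control wells for full effect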). The following applies: reconstituted apoptosome, caspase-3 DEVD-Rh110 fluorescence; at 20 µM; stronger effect = higher value.
Test [6] is described as follows: detection-step artefacts after completed caspase reaction – biochemical, fluorescence, Rh110, 20 µM, artefact control for Apaf-1 inhibitor project, confirmation (AID 504615;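 active = signal rise of 40% or more at 20 µM, treated as a fluorescence artifact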). The following applies: quenched caspase reaction, at 20 µM, stronger effect = higher value.

SMILES strings stand for the structures. The list shows a part of the results. Unmarked numbers belong to inactive results. The source made the active and inactive calls.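 Rule for the calls, unless noted: active = mean inhibition above about 50% in the one-dose retest (limit read from the data); inactive = the rest.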

Sequence of Sentrin-specific protease 8 (Homo sapiens) (Q96LD8 whole entry, looked up, the tested form may be a part): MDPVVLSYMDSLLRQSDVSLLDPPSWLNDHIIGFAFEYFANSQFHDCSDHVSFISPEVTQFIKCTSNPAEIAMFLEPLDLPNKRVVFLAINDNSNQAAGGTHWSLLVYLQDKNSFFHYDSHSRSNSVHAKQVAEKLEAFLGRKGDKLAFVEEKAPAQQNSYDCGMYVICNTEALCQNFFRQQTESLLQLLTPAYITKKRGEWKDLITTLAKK
Sequence of Sentrin-specific protease 6 (Homo sapiens) (Q9GZR1 628-1112 limits assumed): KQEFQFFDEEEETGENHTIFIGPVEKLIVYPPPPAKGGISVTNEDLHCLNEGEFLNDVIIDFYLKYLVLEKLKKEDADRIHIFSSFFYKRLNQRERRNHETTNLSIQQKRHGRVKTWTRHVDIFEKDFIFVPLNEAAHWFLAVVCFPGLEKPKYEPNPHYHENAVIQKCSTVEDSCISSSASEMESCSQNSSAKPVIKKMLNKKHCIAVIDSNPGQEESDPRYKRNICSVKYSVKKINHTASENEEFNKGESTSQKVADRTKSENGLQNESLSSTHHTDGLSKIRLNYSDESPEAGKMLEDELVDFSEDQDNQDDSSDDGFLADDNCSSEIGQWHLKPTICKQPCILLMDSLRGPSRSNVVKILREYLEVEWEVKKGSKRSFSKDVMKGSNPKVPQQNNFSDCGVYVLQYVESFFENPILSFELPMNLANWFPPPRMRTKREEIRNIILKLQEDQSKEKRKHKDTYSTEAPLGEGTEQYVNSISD
Sequence of Caspase-3 (Homo sapiens) (P42574 28-227 limits assumed): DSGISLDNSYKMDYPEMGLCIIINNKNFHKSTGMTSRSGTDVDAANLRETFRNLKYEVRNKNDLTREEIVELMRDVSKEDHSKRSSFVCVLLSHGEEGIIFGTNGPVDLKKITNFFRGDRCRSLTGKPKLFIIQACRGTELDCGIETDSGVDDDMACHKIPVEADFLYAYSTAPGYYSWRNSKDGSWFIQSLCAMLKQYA
Sequence of Sentrin-specific protease 7 (Homo sapiens) (Q9BQF6 706-1050 limits assumed): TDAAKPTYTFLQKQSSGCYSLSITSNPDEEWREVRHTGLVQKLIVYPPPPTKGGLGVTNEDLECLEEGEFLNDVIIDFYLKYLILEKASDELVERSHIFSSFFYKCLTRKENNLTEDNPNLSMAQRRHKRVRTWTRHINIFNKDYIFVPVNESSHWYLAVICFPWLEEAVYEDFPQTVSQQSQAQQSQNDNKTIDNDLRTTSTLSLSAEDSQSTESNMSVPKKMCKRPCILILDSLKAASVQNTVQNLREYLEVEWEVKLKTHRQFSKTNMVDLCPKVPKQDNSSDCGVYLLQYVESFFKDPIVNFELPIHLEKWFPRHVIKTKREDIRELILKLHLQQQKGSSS

With `Cc1nn2cc(-c3ccc(Cl)cc3)cnc2c1Br`, the inhibition in test [1] is 17.8%; in test [2] it was 15.7%; in test [3] it was 30.8%; with Caspase-3 (Homo sapiens) it was 28.5%; in test [4], 9%.
For `CN(CCO)c1ccc(/C=N/Nc2nncc3ccccc23)cc1`, in that order: 98.7% (active), 99.7% (active), 103% (active), 98.7% (active) and 93.4% (active).
For `COc1ccc(C(CC(=O)c2ccccc2)S(=O)(=O)c2ccccc2)cc1` (configuration not stated) the same measures were 25%, 33.4%, 30.3%, 9% and 4.7%.
For `Cc1cc(C(=O)Nc2nnc(C3CC3)s2)c(C)s1` the same measures were 63.4% (active), 80.8% (active), 94.1% (active), 83.7% (active) and 16.4%.
Turning to `O=C(Nc1ccc(F)cc1)c1cc2c(s1)CCCC2`, the inhibition is 93.3% (active) in test [1]; 93.7% (active) in test [2]; 101% (active) in test [3]; 84% (active) with Caspase-3 (Homo sapiens); 84.2% (active) in test [4].
For `Cc1[nH]n(-c2ccc([N+](=O)[O-])cc2)c(=O)c1C=NCCN1CCN(C(=O)c2ccccc2F)CC1` the same measures were 20.7%, 17.1%, 3.9%, 37.1% and 49.3%.
For the compound `N#Cc1c(N2CCCCC2)nc(N)c2c(N)nc(SCC(=O)O)cc12`, the inhibition is 11.2% in test [1]; 72.6% (active) in test [2]; 61.9% (active) in test [3]; 0.8% with Caspase-3 (Homo sapiens); -0.2% in test [4]; 31.3% in test [5]. The activation (fluorescence interference) in test [6] was 7.18%.
With `c1ccc(-c2cc(-c3ccccc3)[nH]n2)cc1`, the inhibition is 69.7% (active) in test [1]; 64.5% (active) in test [2]; 85.8% (active) in test [3]; 38% in the test with Caspase-3 (Homo sapiens); 71.4% (active) in test [4].
